Assay [1] in a line: Primary qHTS for small molecule stabilizers of the endoplasmic reticulum resident proteome: Secreted ER Calcium Modulated Protein (SERCaMP) assay (AID 1508630). Also: % is scaled to controls: 0 for no effect and ±100 for the full control effect. The method, boiled down:
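The SH-SY5Y reporter protocol was run at 3 concentrations up to 38.3 uM (primary) or 11 concentrations (follow-up): 16 h compound, 100 nM thapsigargin for 4 h, then extracellular luciferase luminescence.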

Assay [2] concerns the target Lysosomal acid glucosylceramidase (Homo sapiens) (UniProt P04062). In words: Glucocerebrosidase-p2 (AID 348; in the data active = potency below about 10 µM; also: potency is read from the fitted curve at half-maximal effect). The note with it: purified GBA, blue fluorogenic substrate, 40 min. In outline:
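Normal human glucocerebrosidase (0.2 nM) with blue fluorogenic substrate (80 uM final) in citrate/phosphate pH 5.9 with 10mM sodium taurocholate, 0.01% tween-20; 40 min RT, NaOH/glycine stop; fluorescence Ex 365/Em 440; AC50 from a titration from 0.6 nM upwards.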

Assay [3] is described as follows: NFAT Signaling Pathway (AID 444; active = well fitted curve in either direction with a large enough effect, not every such curve was filed as active;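 also: carbachol stimulus at about its EC50 of 1 µM final; % is scaled to controls: 0 for no effect and ±100 for the full control effect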). Particulars: Jurkat NFAT-bla M1, carbachol, beta-lactamase ratio, 5 h; at 7.69 µM (top of the series) unless noted. The method, boiled down:
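Jurkat cells carrying an NFAT-driven β-lactamase reporter and co-transfected muscarinic M1 receptor were treated with compound plus carbachol (1 uM final, an EC50 level) for 5 h at 37 °C. CCF4 loading followed for 1 h at RT; 460/530 nm ratio gave %activity.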

Assay [4] deals with Glucocorticoid receptor (Homo sapiens) (UniProt P04150). The assay can be described thus: GR-GFP Redistribution (AID 450;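 active = compounds whose dose series gives a full or clear partial fitted curve of increased nuclear translocation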; also: potency is read from the fitted curve at half-maximal effect). The note with it: U2OS GR-GFP nuclear translocation, laser cytometry, 2 h.
Assay [5] shares this target. The assay can be described thus: GR-EFC Redistribution (AID 451; calls by dose curve; also: potency is read from the fitted curve at half-maximal effect). The note with it: CHO-K1 GR-EFC translocation, beta-gal luminescence, 2 h. The method, boiled down: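 CHO-K1 cells stably expressing nuclear-localized β-gal enzyme acceptor and GR fused C-terminally to the enzyme donor fragment; ligand-driven nuclear translocation restores β-gal by complementation. Compounds titrated up to 46 uM final, 2 h at 37 °C; luminescence read.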

Assay [6] deals with Mitogen-activated protein kinase 10 (Mus musculus) (UniProt Q61831). In words: JNK3 AlphaScreen Assay (AID 530; active = well fitted curve in either direction with a large enough effect, not every such curve was filed as active;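 also: kinase came from lysate of stimulated human HepG2 cells; signal reports phosphorylation of biotinylated GST-cJun 1-79 at Ser73 with 10 µM ATP; % is scaled to controls: 0 for no effect and ±100 for the full control effect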). The method, boiled down: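 Phosphorylation of biotinylated GST-cJun(1-79) at Ser73 is measured by AlphaScreen proximity luminescence. Enzyme is JNK3 in HepG2 lysates activated with interleukin-1beta and tumor necrosis factor alpha; ATP is 10 uM final.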
Assay [7] addresses 3',5'-cyclic-AMP phosphodiesterase 4B (Homo sapiens) (UniProt Q07343). In words: qHTS Assay for Inhibitors of PDE-IV (AID 607; active = well fitted activation curve with a large enough effect in the main read-out, with a control signal flat, not every such curve was filed as active; also: % of control where 0% means no effect). The method, boiled down: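 The readout is membrane depolarisation from a cAMP-sensing CNG channel, detected with a potential dye at ex 535/em 590. Cells were HEK293-derived (endogenous PDE-IV) at 1000 cells/well, titrated up to 22.9 uM final.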
Assay [8] can be described thus: qHTS Assay for Lipid Storage Modulators (AID 1519; calls by dose curve). The note with it: Drosophila S3 cells, BODIPY lipid droplet/cell ratio, laser cytometry, cells loaded with oleic acid; for activity change, negative = inhibition: at 57.5 µM (top of the series). The method, boiled down: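 Cells seeded at 5,000 per well were treated with compounds over a concentration series and loaded with oleic acid (400 uM, as added). Lipid droplet fluorescence (488 nm excitation, 500-530 nm channel) was read by laser-scanning cytometry and normalized to 20 uM Triacsin C.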

Assay [9] concerns the target Dual specificity protein kinase CLK4 (Homo sapiens) (UniProt Q9HAZ1). The assay can be described thus: qHTS Assay for Inhibitors of CDC-like Kinase 4 (Kinase-Glo Assay) (AID 1770). Also: % is scaled to controls: 0 for no effect and ±100 for the full control effect; nearly all actives have a fitted effect of over 65% in size. The method, boiled down:
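Readout: Kinase-Glo luminescence from ATP left after a 4.5 h room-temperature reaction of 25 nM Clk4 with 100 uM RS peptide and 1 uM ATP (final). Buffer: 25 mM Tris pH 7.5, 10 mM MgCl2.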

For assay [10] the target is unchanged. In words: qHTS Assay for Inhibitors of CDC-like Kinase 4 (ADP-Glo Assay) (AID 1771). Also: % is scaled to controls: 0 for no effect and ±100 for the full control effect; nearly all actives have a fitted effect of over 70% in size. In outline:
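Compounds are pin-transferred onto substrate mix (100 uM RS peptide, 1 uM ATP), then 25 nM Clk4 is added. After 1 hr at room temperature, ADP-Glo reagent runs 45 min, detection reagent 30 min, then luminescence is read.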

The target is the same in assay [11]. The assay can be described thus: qHTS Assay for Inhibitors of CDC-like Kinase 4 (ADP-FP Assay) (AID 1795).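 Also: recombinant human CLK4 phosphorylating RS repeat peptide at 1 µM ATP; % is scaled to controls: 0 for no effect and ±100 for the full control effect; nearly all actives have a fitted effect of over 60% in size.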 The method, boiled down: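 FP readout: Orange Transcreener ADP2 tracer (4 nM) plus ADP antibody, read after 30 min at room temperature. Kinase step: 6.25 nM Clk4, 100 uM RS peptide, 1 uM ATP, pH 7.5, 1 h.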
Assay [12] has as its target Ubiquitin carboxyl-terminal hydrolase 1 (Homo sapiens) (UniProt O94782). In words: Inhibitors of USP1/UAF1: Pilot qHTS (AID 504865).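 Also: rhodamine fluorescence freed from ubiquitin-rhodamine substrate followed over time; top concentration of the series differs between compounds; % is scaled to controls: 0 for no effect and ±100 for the full control effect; nearly all actives have a fitted effect of over 35% in size.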 In outline: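 1nM USP1/UAF1 + cpd, 15 min RT; start w/ Ub-Rho 150nM final; kinetic FL 480/540 nm, 6 reads q60 s. Buffer 50mM HEPES pH 7.8, 0.5mM EDTA, 1mM TCEP, 0.01% Tween-20, 0.1 mg/ml BSA.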
For assay [13], the target named is Rap guanine nucleotide exchange factor 3 (Homo sapiens) (UniProt O95398). In words: Confirmatory qHTS for antagonist of cAMP-regulated guanine nucleotide exchange factor 3 (EPAC1) (AID 1645880).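 Also: plate controls were DMSO only for no effect and full effect of the ATA control for full effect; nearly all actives have a fitted effect of over 55% in size.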 The method, boiled down: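 Released BODIPY-GDP fluoresces less than Rap1-bound BODIPY-GDP; the signal is followed at 480/540 nm at 5-min intervals over 30 min, after 5 min at room temperature. Reactions contain 100 nM EPAC1, 250 nM RAP1B-BODIPY-GDP and 50 uM GDP; results are normalized to ATA and DMSO.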

Assay [14] has the same target. The assay can be described thus: Confirmatory qHTS for agonist of cAMP-regulated guanine nucleotide exchange factor 3 (EPAC1) (AID 1645881).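 Also: EPAC1 catalysed release of BODIPY-GDP from Rap1B seen as fluorescence loss; 100% = effect of cAMP agonist control; nearly all actives have a fitted effect of over 75% in size.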
For assay [15], the target named is Rap guanine nucleotide exchange factor 4 (Homo sapiens) (UniProt Q8WZA2). In words: Confirmatory qHTS for agonist of cAMP-regulated guanine nucleotide exchange factor 4 (EPAC2) (AID 1645884).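 Also: nucleotide exchange releases bodipy-GDP from Rap1 and this lowers its fluorescence; % is scaled to controls: 0 for no effect and ±100 for the full control effect; nearly all actives have a fitted effect of over 65% in size.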
Assay [16] has the same target. In words: Confirmatory qHTS for antagonist of cAMP-regulated guanine nucleotide exchange factor 4 (EPAC2) (AID 1645885). Also: % is scaled to controls: 0 for no effect and ±100 for the full control effect; nearly all actives have a fitted effect of over 25% in size.
Assay [17] in a line: AP1 Signaling Pathway (AID 357; active = well fitted curve in either direction with a large enough effect, not every such curve was filed as active; also: % is scaled to controls: 0 for no effect and ±100 for the full control effect). The note with it: ME-180 AP-1-bla reporter, EGF-induced, beta-lactamase ratio, 5 h; at 7.69 µM (top of the series) unless noted. In outline:
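ME-180 cells with beta-lactamase reporter under AP-1 response element, stimulated with EC50 EGF; compounds tested in titration series, 5 h at 37 °C. CCF4 substrate added 2.5 h at room temperature; 460/530 nm emission ratio gave %activity and AC50.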

In assay [18] the target is Cytochrome P450 1A2 (Homo sapiens) (UniProt P05177). The assay can be described thus: p450-cyp1a2 (AID 410; calls by dose curve; also: potency is read from the fitted curve at half-maximal effect;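 as to activity change, negative = inhibition: -100% = full effect of reference inhibitor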). The method, boiled down: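 O-Demethylation of luciferin 6' methyl ether by human CYP1A2 is monitored as luciferase luminescence. Substrate sits at Km (100uM); enzyme is 20nM. Values are scaled to 57 uM furafylline as maximal inhibition.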
Assay [19] can be described thus: Stat Signaling Pathway (AID 446; active = well fitted curve in either direction with a large enough effect, not every such curve was filed as active). Particulars: ME-180 (cervical carcinoma) SIE beta-lactamase reporter, IL-6 stimulated, 5 h; at 7.69 µM (top of the series) unless noted. In outline: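 Emission at 460 and 530 nm (excitation 405 nm) reports SIE-controlled beta-lactamase in ME-180 cells. Cells received compound with 40 pM IL-6 for 5 hrs at 37 C; data scaled between 300 pM IL-6 and 125 nM JAK-inhibitor controls.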

Assay [20] concerns the target Cytochrome P450 3A4 (Homo sapiens) (UniProt P08684). The assay can be described thus: qHTS Assay for Inhibitors and Substrates of Cytochrome P450 3A4 (AID 884). Also: % is scaled to controls: 0 for no effect and ±100 for the full control effect; nearly all actives have a fitted effect of over 50% in size. In outline: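 Luminescent readout of luciferin produced by CYP3A4 (20 nM) dealkylation of Luciferin-PPXE, 25 uM (its KM). NADPH-driven reaction ran 60 min at RT after 10 min compound preincubation; data scaled to 57 uM ketoconazole as 100% inhibition.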

The target is the same in assay [21]. The assay can be described thus: qHTS Assay for Activators of Cytochrome P450 3A4 (AID 885). Also: potency is read from the fitted curve at half-maximal effect; nearly all actives have a fitted effect of over 65% in size. The method, boiled down: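 Activators are scored by enhanced luminescence from CYP3A4 conversion of luciferin-PPXE (25uM, equal to KM) to luciferin, after 60 min at RT with an NADPH-regenerating system.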
Where [22] appears, read: measured here: cell count channel max response.
Setting [23] is: measured here: lipid channel max response.

Records with an inconclusive call do not appear. Calls of active or inactive are those of the source. Unless noted, calls follow the shape of the dose curve; as a rule, active = well fitted curve in the direction sought with a large enough effect; inconclusive = small, poorly fitted or top-dose-only effect, or another doubt; inactive = no such curve, though single readings can be large; an effect the other way counts as inactive or inconclusive.

Sequence of Glucocorticoid receptor (Homo sapiens) (P04150 whole entry, looked up, the tested form may be a part): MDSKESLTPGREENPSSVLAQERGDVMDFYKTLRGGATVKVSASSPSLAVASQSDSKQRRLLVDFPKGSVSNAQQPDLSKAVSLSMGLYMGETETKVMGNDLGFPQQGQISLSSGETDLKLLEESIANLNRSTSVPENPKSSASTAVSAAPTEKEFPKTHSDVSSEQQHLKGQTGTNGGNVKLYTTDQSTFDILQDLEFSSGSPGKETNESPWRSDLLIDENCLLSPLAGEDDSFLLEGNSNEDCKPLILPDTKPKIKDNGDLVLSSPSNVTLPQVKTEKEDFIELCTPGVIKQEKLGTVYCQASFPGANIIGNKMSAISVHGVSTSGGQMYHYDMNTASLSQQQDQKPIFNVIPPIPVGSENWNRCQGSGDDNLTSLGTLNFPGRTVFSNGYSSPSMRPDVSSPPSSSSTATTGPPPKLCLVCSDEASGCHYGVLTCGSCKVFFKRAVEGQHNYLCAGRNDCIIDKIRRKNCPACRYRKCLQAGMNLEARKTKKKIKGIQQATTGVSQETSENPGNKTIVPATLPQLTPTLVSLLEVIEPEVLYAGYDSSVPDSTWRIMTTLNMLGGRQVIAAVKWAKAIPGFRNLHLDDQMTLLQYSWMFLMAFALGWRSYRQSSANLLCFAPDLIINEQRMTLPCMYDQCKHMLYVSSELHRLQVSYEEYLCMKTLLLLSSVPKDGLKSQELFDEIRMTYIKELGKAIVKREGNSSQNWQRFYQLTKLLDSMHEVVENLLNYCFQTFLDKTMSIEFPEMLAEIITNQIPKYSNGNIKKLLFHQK
Sequence of Rap guanine nucleotide exchange factor 4 (Homo sapiens) (Q8WZA2 whole entry, looked up): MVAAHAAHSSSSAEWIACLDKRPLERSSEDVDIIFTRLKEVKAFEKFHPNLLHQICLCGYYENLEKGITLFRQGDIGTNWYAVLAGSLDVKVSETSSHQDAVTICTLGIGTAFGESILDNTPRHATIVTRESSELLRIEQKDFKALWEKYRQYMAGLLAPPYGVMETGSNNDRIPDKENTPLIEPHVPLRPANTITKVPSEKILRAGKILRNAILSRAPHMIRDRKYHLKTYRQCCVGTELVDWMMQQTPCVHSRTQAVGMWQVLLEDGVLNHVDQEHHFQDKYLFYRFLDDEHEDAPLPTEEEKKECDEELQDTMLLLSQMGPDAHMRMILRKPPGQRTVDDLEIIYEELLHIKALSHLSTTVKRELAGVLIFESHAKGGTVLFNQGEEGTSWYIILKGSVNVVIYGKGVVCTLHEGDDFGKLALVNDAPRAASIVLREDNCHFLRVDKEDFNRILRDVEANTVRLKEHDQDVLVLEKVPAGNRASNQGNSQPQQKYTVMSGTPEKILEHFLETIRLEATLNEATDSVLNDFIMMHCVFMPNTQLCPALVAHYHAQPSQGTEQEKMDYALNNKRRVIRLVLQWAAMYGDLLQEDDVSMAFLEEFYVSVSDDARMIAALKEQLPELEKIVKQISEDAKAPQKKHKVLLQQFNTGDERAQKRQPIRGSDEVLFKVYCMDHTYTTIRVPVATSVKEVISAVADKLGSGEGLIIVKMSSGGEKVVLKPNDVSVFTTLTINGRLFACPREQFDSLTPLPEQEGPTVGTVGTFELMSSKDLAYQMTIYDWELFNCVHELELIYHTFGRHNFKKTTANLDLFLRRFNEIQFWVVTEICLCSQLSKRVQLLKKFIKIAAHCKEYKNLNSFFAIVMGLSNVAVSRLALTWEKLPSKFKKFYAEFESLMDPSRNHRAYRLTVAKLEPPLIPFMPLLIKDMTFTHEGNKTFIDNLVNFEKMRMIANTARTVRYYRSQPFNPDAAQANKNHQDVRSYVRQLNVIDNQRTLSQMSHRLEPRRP
Sequence of Dual specificity protein kinase CLK4 (Homo sapiens) (Q9HAZ1 whole entry, looked up): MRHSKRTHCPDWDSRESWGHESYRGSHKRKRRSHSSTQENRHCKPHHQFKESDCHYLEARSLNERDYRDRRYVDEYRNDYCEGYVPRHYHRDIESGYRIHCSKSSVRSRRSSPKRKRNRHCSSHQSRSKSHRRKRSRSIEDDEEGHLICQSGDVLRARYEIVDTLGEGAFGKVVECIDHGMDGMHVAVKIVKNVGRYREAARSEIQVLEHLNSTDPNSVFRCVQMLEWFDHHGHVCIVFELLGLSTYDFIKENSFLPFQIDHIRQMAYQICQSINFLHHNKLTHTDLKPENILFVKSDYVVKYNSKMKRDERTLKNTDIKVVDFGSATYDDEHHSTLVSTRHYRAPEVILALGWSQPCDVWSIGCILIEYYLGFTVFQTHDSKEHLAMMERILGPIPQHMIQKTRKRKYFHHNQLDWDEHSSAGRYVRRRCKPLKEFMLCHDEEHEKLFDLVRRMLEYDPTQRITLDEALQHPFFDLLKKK
Sequence of Rap guanine nucleotide exchange factor 3 (Homo sapiens) (O95398 whole entry, looked up): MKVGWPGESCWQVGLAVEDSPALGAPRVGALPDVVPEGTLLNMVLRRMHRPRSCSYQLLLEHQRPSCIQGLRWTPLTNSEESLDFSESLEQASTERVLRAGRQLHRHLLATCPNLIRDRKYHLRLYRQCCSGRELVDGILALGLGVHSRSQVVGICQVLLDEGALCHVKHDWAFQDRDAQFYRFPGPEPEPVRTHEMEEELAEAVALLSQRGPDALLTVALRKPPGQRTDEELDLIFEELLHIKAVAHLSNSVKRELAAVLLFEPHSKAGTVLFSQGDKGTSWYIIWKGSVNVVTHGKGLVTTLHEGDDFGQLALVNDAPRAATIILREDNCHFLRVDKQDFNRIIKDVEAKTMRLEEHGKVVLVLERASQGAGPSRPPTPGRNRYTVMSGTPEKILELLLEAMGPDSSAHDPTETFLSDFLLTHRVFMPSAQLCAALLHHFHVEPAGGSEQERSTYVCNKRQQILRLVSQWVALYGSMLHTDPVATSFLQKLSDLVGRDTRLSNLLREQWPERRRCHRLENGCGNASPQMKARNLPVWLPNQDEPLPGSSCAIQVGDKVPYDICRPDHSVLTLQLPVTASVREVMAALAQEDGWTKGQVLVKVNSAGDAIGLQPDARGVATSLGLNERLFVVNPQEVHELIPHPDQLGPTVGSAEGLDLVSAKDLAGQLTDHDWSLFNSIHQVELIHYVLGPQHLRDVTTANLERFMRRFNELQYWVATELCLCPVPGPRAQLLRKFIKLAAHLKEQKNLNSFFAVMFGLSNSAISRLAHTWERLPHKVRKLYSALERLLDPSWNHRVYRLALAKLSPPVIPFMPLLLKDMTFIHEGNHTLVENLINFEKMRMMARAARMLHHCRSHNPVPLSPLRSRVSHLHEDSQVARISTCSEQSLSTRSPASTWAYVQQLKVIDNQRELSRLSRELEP
Sequence of Lysosomal acid glucosylceramidase (Homo sapiens) (P04062 whole entry, looked up): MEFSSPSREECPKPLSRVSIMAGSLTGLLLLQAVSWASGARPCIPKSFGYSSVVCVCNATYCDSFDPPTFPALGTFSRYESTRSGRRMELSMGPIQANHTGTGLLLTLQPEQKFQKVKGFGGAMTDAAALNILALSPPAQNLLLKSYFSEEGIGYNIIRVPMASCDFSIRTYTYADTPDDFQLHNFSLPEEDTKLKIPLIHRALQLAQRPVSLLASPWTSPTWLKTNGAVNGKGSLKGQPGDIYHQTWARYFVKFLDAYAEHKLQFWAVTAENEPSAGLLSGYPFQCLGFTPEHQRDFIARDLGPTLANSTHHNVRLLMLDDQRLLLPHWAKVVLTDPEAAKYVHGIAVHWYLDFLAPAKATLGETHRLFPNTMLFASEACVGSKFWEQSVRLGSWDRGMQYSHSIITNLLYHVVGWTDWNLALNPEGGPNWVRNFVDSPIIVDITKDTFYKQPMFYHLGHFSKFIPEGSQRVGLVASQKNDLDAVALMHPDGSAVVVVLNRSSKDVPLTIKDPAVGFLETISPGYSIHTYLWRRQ
Sequence of Cytochrome P450 1A2 (Homo sapiens) (P05177 whole entry, looked up): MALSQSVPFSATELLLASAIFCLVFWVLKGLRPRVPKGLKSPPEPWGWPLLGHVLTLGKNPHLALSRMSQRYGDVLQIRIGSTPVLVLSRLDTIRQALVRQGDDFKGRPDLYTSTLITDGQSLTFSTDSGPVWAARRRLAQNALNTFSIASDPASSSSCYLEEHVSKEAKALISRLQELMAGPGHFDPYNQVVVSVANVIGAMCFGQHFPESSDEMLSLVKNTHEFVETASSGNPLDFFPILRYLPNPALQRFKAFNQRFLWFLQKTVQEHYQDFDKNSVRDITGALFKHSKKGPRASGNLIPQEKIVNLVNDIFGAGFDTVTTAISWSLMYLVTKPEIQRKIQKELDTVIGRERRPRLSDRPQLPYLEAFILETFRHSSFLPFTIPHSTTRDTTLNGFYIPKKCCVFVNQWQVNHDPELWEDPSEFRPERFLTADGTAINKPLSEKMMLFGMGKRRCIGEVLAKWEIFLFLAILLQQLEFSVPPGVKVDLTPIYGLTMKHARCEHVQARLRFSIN
Sequence of Cytochrome P450 3A4 (Homo sapiens) (P08684 whole entry, looked up): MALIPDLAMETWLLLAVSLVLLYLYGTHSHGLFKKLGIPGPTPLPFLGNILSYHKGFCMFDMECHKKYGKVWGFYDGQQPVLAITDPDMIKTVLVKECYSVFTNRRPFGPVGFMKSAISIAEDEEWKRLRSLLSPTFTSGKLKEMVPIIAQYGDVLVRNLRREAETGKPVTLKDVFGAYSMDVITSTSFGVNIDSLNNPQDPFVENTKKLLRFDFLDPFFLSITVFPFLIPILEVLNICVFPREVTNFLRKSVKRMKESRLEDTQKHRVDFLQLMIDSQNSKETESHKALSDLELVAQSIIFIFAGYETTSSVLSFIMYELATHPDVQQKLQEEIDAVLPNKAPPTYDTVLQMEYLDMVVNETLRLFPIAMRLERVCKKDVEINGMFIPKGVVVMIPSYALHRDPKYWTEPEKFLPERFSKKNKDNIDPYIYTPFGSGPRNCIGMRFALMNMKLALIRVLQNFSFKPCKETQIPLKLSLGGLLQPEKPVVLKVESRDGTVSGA

Regarding `Cc1cc(O)c(C)c2c1CC[C@H]1[C@H](C)C(=O)O[C@H]21`, the Potency entry in assay [1] is “inactive”.

Turning to `Cc1csc(-c2coc3cc(O[C@@H]4O[C@H](CO)[C@@H](O)[C@@H](O)[C@H]4O)ccc3c2=O)n1`, the Potency result in assay [1] is “inactive”.

On to `COc1ccc(-n2c(=O)c(-c3cc(F)cc(F)c3)nc3cnc(N(C)C)nc32)cc1`, for which the Potency in [2] was > 11.4 µM (inactive); in assay [4] it was > 9.22 µM (inactive); in assay [5], > 46 µM (inactive). In addition, the results for the activity change, negative = inhibition in assay [3] and in assay [8] were 17.5% (inactive) and 5.64% (inactive), respectively. For the same compound, the compound was called inactive in assay [6], in [14] and in assay [15]. Besides, the Potency result in assay [7], in assay [9], in [10], in assay [11], in [12] and in [1] was “inactive” throughout. The Potency entry in assay [13] and in [16] was “inactive” in each case. Also, the values for the max response in assay [8] (setting [22]) and in assay [8] (setting [23]) were 11.6% and 18.1%, respectively.

Turning to `COc1cc2c(cc1OC)C(c1c[nH]c3ccccc13)NCC2` (centres undefined), in [1], the Potency entry was “inactive”.

As for `C=CC(C)(O)CC1[C@@]2(C)CCCC(C)(C)C2CC[C@]1(C)O` (some centres undefined), the Potency entry in [1] was “inactive”.

On to `O=CN1CCc2c([nH]c3ccccc23)C1c1cccc2cccnc12` (centres undefined), for which the Potency result in [1] is “inactive”.

For the compound `COCC(=O)N1CCC2(CC1)CCN(C(=O)Nc1cccc(C#N)c1)CC2`, the Potency in [2] was > 11.4 µM (inactive); in assay [5] it was > 46 µM (inactive). Further, the activity change, negative = inhibition in [17] is -4.8% (inactive); in assay [3] it was -11.9% (inactive); in assay [8], 1.13% (inactive). The Potency result in assay [18], in [1], in [13] and in assay [16] was “inactive” throughout. Further, the activity, negative = inhibition in assay [19] is -4.23% (inactive). Also, the call in [6], in assay [14] and in assay [15] was inactive. For the same compound, the results for the max response in assay [8] (setting [22]) and in [8] (setting [23]) were 4.68% and 4.41%, respectively.

Turning to `COC(=O)C1=COC(O[C@H]2OC(CO)[C@H](O)C(O)C2O)[C@H]2C1C(=O)C[C@@H]2C` (some centres undefined), in assay [1], the Potency result is “inactive”.

For the compound `C[C@@H](CN(C)C[C@H]1C(=O)O[C@@H]2C[C@@]3(C)CCC[C@]4(CO4)C3CC21)[C@H](O)c1ccccc1` (some centres undefined), in assay [1], the Potency result is “inactive”.

For `COc1c(CO)cc(CO)cc(CO)c1=O`, the Potency entry in assay [1] is “inactive”.

Consider `COc1cccc2c(=O)c3ccoc3n(C)c12`, for which, in [1], the Potency entry is “inactive”.

Take `CC1(C)Oc2ccc3ccc(=O)oc3c2CC1=O`: in assay [1], the Potency entry is “inactive”.

`CN[C@H]1CCc2cc(OC)c(OC)c(OC)c2-c2ccc(N[C@@H]3CCCCNC3=O)c(=O)cc21`: in assay [1], the Potency result was “inactive”.

`COc1cc(C(=O)Oc2ccc3c(OC)c4ccoc4nc3c2OC)cc(OC)c1OC`: in [1], the Potency result was “inactive”.

Turning to `CC1=C(C(N)=O)N2C(=O)[C@@H](NC(=O)Cc3ccccc3)C2SC1` (some centres undefined), in assay [1], the Potency entry is “inactive”.

On to `CC1CCC(C(C)[C@H]2CCC3C4CC(=O)C5C[C@@H](O)CC[C@]5(C)C4CC[C@@]32C)=NC1` (some centres undefined), for which the Potency entry in assay [1] was “inactive”.

Consider `CC1=CC(=O)C2=C(C)C[C@H](OC(=O)Cc3ccccc3)C3[C@H](OC(=O)[C@H]3C)C12` (some centres undefined), for which the Potency result in assay [1] is “inactive”.

As to `O=C(c1cccc(F)c1)N1CCC2(CC1)CN(c1cccc(-c3ccccc3)c1)C2`, the Potency in assay [2] was > 11.4 µM (inactive); in [18], 12.6 µM (active); in assay [5], > 46 µM (inactive); in assay [21] it was 3.16 µM (active). Further, the activity change, negative = inhibition in [17] was -6.1% (inactive); in assay [8], -19.2% (inactive). For the same compound, in assay [19], the activity, negative = inhibition was -13.4% (inactive). The Potency entry in [7], in [20], in assay [1], in assay [13] and in assay [16] was “inactive” in each case. For the same compound, the values for the max response in assay [8] (setting [22]) and in assay [8] (setting [23]) were -4.49% and -20.8%, respectively. Also, the result in [14] and in assay [15] was inactive.

The values above are taken from PubChem BioAssay (NCATS).
